Rows were chosen to be rich in hits. Some 1.2% of all compounds tested hit in one or more screens of this group.
GSH bead fluor: compound fluoresces at 488/530 nm on GSH beads; 190,000 tested, 0.25% active; GSH beads flow cytometry, compound fluorescence 488/530 nm; hits give high values; fluorescence (KMESF) at 10 µM; in the data active = fluorescence above about 89;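 note: glutathione beads carrying GST-tagged Bcl family fusion proteins plus one bare bead set; values are compound well signal with DMSO vehicle wells as background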
RGS16-Gao HTS: RGS16-Galphao interaction regulator (human) | 220,000 tested, 0.38% active | bead-based flow cytometry RGS16-Galphao binding, fluorescence; actives lie on both sides | binding response (% of control), % at 10 µM; call rule not given here;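 note: Galphao activated by GDP with aluminum fluoride before binding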
RGS7-Gao reg: human RGS7-Galphao interaction regulation. Multiplexed bead flow cytometry, RGS7-Galphao binding; actives lie on both sides. binding response (% of control), % at 10 µM. 220,000 tested, 0.35% active; in the data active = binding response below about 49% or above about 150%; inconclusive = no clear call, values can overlap the other calls; inactive = in between;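 note: fluorescent Galphao held in activated GDP-AlF4 state binding bead-coupled RGS7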
Target sequence (P09471 whole entry, looked up): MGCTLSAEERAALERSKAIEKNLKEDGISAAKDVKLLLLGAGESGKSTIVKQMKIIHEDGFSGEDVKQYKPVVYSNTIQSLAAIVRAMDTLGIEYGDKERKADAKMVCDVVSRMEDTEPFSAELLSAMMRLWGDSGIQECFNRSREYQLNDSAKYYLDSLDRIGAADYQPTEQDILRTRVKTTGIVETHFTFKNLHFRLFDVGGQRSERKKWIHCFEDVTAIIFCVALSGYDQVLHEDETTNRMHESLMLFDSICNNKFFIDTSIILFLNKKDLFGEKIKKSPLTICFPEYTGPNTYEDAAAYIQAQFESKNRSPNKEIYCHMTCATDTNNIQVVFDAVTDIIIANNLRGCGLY
RGS4-Gao reg: modulates binding of RGS4 to human Galphao | P09471 | Multiplexed bead flow cytometry; actives lie on both sides | binding response (% of control), % at 10 µM | 220,000 tested, 0.33% active | AID 1415; in the data active = binding response below about 49% or above about 150%; inactive = in between;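 note: fluorescent Galphao activated with aluminum fluoride binding bead-coupled RGS4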
Avidin bead fluor: compound fluoresces at 488/530 nm on avidin beads; fluorescence (KMESF) at 10 µM; compound fluorescence 488/530 nm, flow cytometry; hits give high values; 220,000 tested, 0.38% active; in the data active = fluorescence above about 47
RGS8-Gao: human RGS8-Galphao interaction regulation | multiplexed bead flow cytometry, RGS8-Galphao binding; actives lie on both sides | P09471 | 220,000 tested, 0.34% active | response (percent of control binding), % at 10 µM; in the data active = response below about 60% or above about 140%; inactive = in between;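 note: Galphao activated as the GDP aluminium fluoride complex binding bead-coupled RGS8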
* marks the source's active call; other numbers are inactive results; ? = inconclusive; · = no result given; + = active, no number; [ ] = dose if it differs, or a comment.

SMILES	GSH bead fluor	RGS16-Gao HTS	RGS7-Gao reg	RGS4-Gao reg	Avidin bead fluor	RGS8-Gao
Cc1cc(C(=O)OCc2nnc(-c3ccccc3)o2)c(C)n1-c1ccccc1	261*	106	101	101	7	102
COc1ccc(-n2c(=O)c3ccccc3n(Cc3ccc(F)cc3)c2=O)cc1OC	20	103	139	102	104*	96
CCCn1c(CN2CCN(C)CC2)nc2ccccc21	37	14*	16*	23*	0	13*
COc1ccc(CCNC(=O)CC2COc3ccccc3O2)cc1OC (stereo unspecified)	26	102	107	101	48*	100
O=S(=O)(NCC(Nc1ccc(Cl)cc1)c1ccccc1)c1ccccc1 (stereo unspecified)	7	103	101	100	3	101
S=C(NCCc1ccccc1)N1CCn2cccc2C1c1cccnc1 (stereo unspecified)	18	105	100	101	23	101
CCOc1cc(C(N)=O)cc(Br)c1OCc1ccccc1	16	100	?	100	10	100
Cc1onc(-c2ccccc2)c1C(=O)Nc1ccncc1	12	104	109	100	50*	101
COc1ccc(NC(=O)CCN2CCN(S(=O)(=O)c3cc(Cl)ccc3Cl)CC2)cc1	29	156	114	136	60*	106
CC1=[N+](C)N(c2ccccc2)C(=O)C1N=Cc1ccc(Cl)cc1 (stereo unspecified)	17	89	88	89	14	91
COc1cc(C(C)=O)ccc1COc1ccc(C(=O)O)cc1OC	·	105	?	99	4	102
O=C1c2ccccc2NC(c2ccc3c(c2)OCCO3)N1c1ccc2c(c1)OCCO2 (stereo unspecified)	262*	103	102	107	8	101
CN1CCN(S(=O)(=O)c2ccc(Oc3ccc(F)c(Cl)c3)nc2)CC1	14	103	112	103	12	102
c1ccc(-c2onc3c2CCCC3)cc1	242*	97	110	101	8	108
CCOC(=O)c1c(C)[nH]c(C(=O)Cn2nnc(-c3ccccc3Cl)n2)c1C	13	99	100	104	37	100
COc1ccccc1NC(=O)CC(c1ccc(OC(C)C)cc1)c1ccccc1OC (stereo unspecified)	19	102	107	104	7	104
Cc1cccc(NC(=O)C2CCCN2S(=O)(=O)c2cccc3cccnc23)c1 (stereo unspecified)	16	103	98	99	7	101
Cc1nnc(SCC(=O)NCC2CCCO2)n1-c1ccccc1 (stereo unspecified)	273*	100	95	97	9	99
Cc1cc(NC(=O)c2ccc(S(=O)(=O)N(C)C)cc2)n(-c2ccccn2)n1	26	104	122	108	88*	104
CC(C)NC(=O)NC(=O)COC(=O)c1ccc([N+](=O)[O-])cc1Cl	11	100	?	102	11	102
Cc1nnc(NC2=NCCC2)o1	20	101	129	105	95*	100
CC1C(=O)CCC1(C(=O)O)c1ccccc1 (stereo unspecified)	13	118	110	114	49*	101
CCOc1ccccc1N1CCN(C(=O)c2ccncc2)CC1	13	102	103	102	38	101
Cc1ccc(NNC(=O)c2ccc(Cl)cc2)nn1	·	96	?	99	6	100
Clc1nc2nc3n(c2nc1Cl)CCC3	·	137	?	141	6	128
SMILES	GSH bead fluor	RGS16-Gao HTS	RGS7-Gao reg	RGS4-Gao reg	Avidin bead fluor	RGS8-Gao
CCOC(=O)N/N=C(\C)c1ccc(-n2cnnn2)cc1	13	106	100	109	10	105
COc1ccccc1NC(=O)Nn1cnnc1	242*	73	91	93	4	95
CN1CC(=O)N(CC(=O)NCc2ccc3c(c2)OCO3)C1=O	283*	106	100	102	8	105
COc1ccc(CNC(=O)CSc2ccc(Br)cc2)cc1OC	17	68	88	90	5	90
Cn1c2ccccc2c2c(C(=O)N3CCN(C(=O)c4ccco4)CC3)cn(C3CCCCC3)c(=O)c21	149*	62	71	65	11	93
O=C(COc1ccccc1)Nn1c(-c2ccccc2)nc2ccccc2c1=O	7	102	99	99	6	99
O=C(O)C1CCCCC1C(=O)Nc1ccc(Cl)cc1Cl (stereo unspecified)	14	90	91	90	12	98
O=C(Nc1ccc(Oc2ccccc2)cc1)C1CCCO1 (stereo unspecified)	27	89	93	94	17	97
Cc1sc2ncnc(Nc3ccccc3)c2c1C	13	106	138	108	92*	99
COC(=O)C(Cc1cnc(Cl)s1)(C(=O)OC)c1ccc([N+](=O)[O-])cc1[N+](=O)[O-]	272*	117	102	99	7	104
C=CCn1c(SCC(=O)NC2CCCCC2)nnc1C1CCCCC1	12	102	118	108	60*	102
COc1ccc(C(=O)Nc2ccc(N3CCOCC3)cc2)cc1OC	35	103	129	112	99*	99
Cc1nn(C(=O)c2cccs2)c(C)c1CN1C(=O)c2ccccc2C1=O	40	101	96	104	7	102
CCc1ccc(OCc2cnc(Cl)s2)cc1	13	98	100	100	10	100
O=C(CCCc1nc(-c2ccccc2)no1)N1CCOCC1	248*	71	102	95	3	100
COc1ccc(S(=O)(=O)N2CCCCCC2)cc1NC(=O)Cc1ccccc1	8	102	106	98	48*	97
COc1ccc(OCc2nnc(SCC(=O)c3ccccc3)o2)cc1	17	121	99	103	10	107
CS(=O)(=O)N1CCN(C(=O)Cc2ccccc2Cl)CC1	19	95	95	97	9	97
CC(=O)c1cc(F)c(N2CCN(C(=O)COc3ccc(F)cc3)CC2)cc1C	93*	103	104	103	5	105
CC(C)(C)C1CCC(=NNC(=O)CN(c2ccccc2)S(=O)(=O)c2ccccc2[N+](=O)[O-])CC1 (stereo unspecified)	20	103	128	145	53*	101
COCCOc1ccc(C(F)(F)F)cc1NC(=O)c1ccc(C)cc1	12	107	146	107	59*	100
CC1=C(C(=O)Nc2ccc(F)c(F)c2)C(c2cccs2)NC(=S)N1 (stereo unspecified)	6	108	102	102	2	103
COc1ccccc1-c1cc(C(F)(F)F)nc(S(C)(=O)=O)n1	483*	106	101	102	10	104
O=C1CCCCC1Sc1nnc(Nc2ccccc2)s1 (stereo unspecified)	15	109	?	108	10	106
